# Experimental data: PubChem BioAssay
# Unmarked numbers belong to inactive results. Calls of active or inactive are those of the source.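 How the source made its calls, unless noted: active means inhibition above 50%; inactive means the rest.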
# System: not listed separately
# Experiment: HepG2 cytotoxicity, primary screen, cytotoxicity control for P. falciparum antimalarial project, cell-based, ATP luminescence (AID 2303);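 further: 0% = DMSO wells and 100% = digitonin-killed cells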
# Conditions: HepG2 viability, 24-48 h, at 10 µM, hits give high values
row,SMILES,inhibition
1,O=C(NCCCCN1CCN(c2ccc3c(c2)CCC3)CC1)c1ccc(NC(=O)c2ccc(Cl)cc2)cc1,38%
2,O=C(NCc1cccnc1)C(c1cc2ccccc2o1)N1CCN(C(c2ccccc2)c2ccccc2)CC1 (stereo not given),12%
3,O=C(Nc1cccc(CN2CCCN(Cc3cccnc3)CC2)c1)c1ccc(Cl)c(Cl)c1,16%
4,Cc1cc(N2CCN(C)CC2)nc2ccc(NC(=O)c3cccc(N(C)C)c3)cc12,9%
5,COc1ccc2nc(-c3ccc(C(=O)NCCCN4CCN(c5cc(Cl)ccc5OC)CC4)cc3OC)[nH]c2c1,-5%
6,O=C(NCCN1Cc2ccccc2C1=O)c1ccc(Oc2ccc(C(=O)NCCN3Cc4ccccc4C3=O)cc2)cc1,27%
7,CN(C)Cc1cccc(-c2ccc(NC(=O)c3ccc4c(=O)n(C5CCCCC5)cnc4c3)cc2)c1,92% (active)
8,COc1ccc(Br)cc1C1Nc2ccc3ccccc3c2C2=C1C(=O)CC(c1ccccc1)C2 (stereo not given),25%
9,COc1cccc(NC(=O)Nc2ccc(Nc3nc(C)cc(N4CCCC4)n3)cc2)c1,28%
10,c1ccc(CN2CCC(NCc3ccc(-c4cccc(CNC5CCCC5)c4)cc3)CC2)cc1,55% (active)
11,Clc1cccc(Cl)c1CCNCC1CCN(CC2CCCCC2)CC1,39%
12,Cc1c(Br)cc2[nH]c(-c3ccc(C(=O)NC4CCN(Cc5ccccc5)CC4)cc3)nc2c1C,4%
13,CC(C)(C)c1ccc(NC(=O)N[C@@H]2CCN(c3ccnc4ccccc34)C2)cc1,23%
14,C=Cc1sc(CNCCCNc2cc(=O)c3ccccc3[nH]2)c(C)c1Br,-5%
15,CC(=O)N(C)c1cccc(C(=O)Nc2ccc(-c3cccc(-c4nc5c(C)cccc5[nH]4)c3)cc2)c1,86% (active)
16,O=C(Nc1cccc(Cl)c1Cl)NC1CCN(Cc2cccc(O)c2)CC1,1%
17,CC(=O)Nc1cccc(C(=O)Nc2cccc(-c3ccc(-c4nc5c(C)cccc5[nH]4)cc3)c2)c1,29%
18,CCOC(=O)NC1=NC(C)(C)N(OCc2ccc(Cl)c(Cl)c2)C(NC(=O)OCC)=N1,65% (active)
19,Cc1ncc([N+](=O)[O-])n1CCOC(=O)NC(Nc1ccc(Br)cc1)C(Cl)(Cl)Cl (stereo not given),0%
20,O=S(=O)(Nc1cccc(CCN2CCCCC2CCN2CCCC2)c1)c1ccc(-c2ccccc2)cc1 (stereo not given),31%

row,SMILES,inhibition
1,COc1cc2nc(NCc3nc4ccccc4[nH]3)nc(N)c2cc1OC,3%
2,CC(C)Sc1nc2c(c(=O)n1Cc1ccco1)C1(CCCC1)Cc1ccccc1-2,8%
3,c1ccc(OCCCCN2CCCCC2)cc1,2%
4,Cc1onc(-c2c(F)cccc2Cl)c1C(=O)Nc1ccccc1I,-8%
5,O=C(NCCc1ccc(Cl)c(Cl)c1)C1CCCN(C(=O)c2ccc(O)c(-c3ccc(Cl)c(Cl)c3)c2)C1 (stereo not given),-9%
6,CCc1ccc(C(=O)NC(=O)c2ccccc2O)cc1,-4%
7,O=C(/C=C/c1ccc(Cl)c(Cl)c1)NCCCCCCN1CCN(C(=O)Nc2cc(F)cc(F)c2)CC1,23%
8,CN(Cc1cccc(F)c1)C1CCN(c2cc(NC(=O)c3cccc(F)c3)ccn2)CC1,12%
9,COc1ccc2ncc(C#N)c(CCN3C[C@H](CNCc4ccccc4)[C@H](O)C3)c2n1,3%
10,N#Cc1ccc(N2CCN(C(=O)c3cccc(-c4noc(C(F)(F)F)n4)c3)CC2)nc1,18%
11,CCCCN(CCCC)CCC(O)C(=Cc1ccc(Cl)cc1Cl)c1ccc(C(F)(F)F)cc1N (stereo not given),-9%
12,CN1CCN(c2ccnc3ccc(NC(=O)Nc4cccc5c(-c6ccncc6)cccc45)cc23)CC1,7%
13,COc1ccccc1C1CCN(C2CCC(NC(=O)c3cc(-c4ccc(Cl)cc4)cs3)CC2)CC1 (stereo not given),61% (active)
14,NC(=O)c1ccc(-n2cnc3cc(F)ccc32)cc1OCc1ccccc1C(F)(F)F (tested in a mixture with another compound),55% (active)
15,COc1cc2nc(N3CCC(CNC(=O)c4ccc(-c5ccc(C#N)cc5C)cc4)CC3)nc(N)c2cc1OC,28%
16,O=C(Nc1cccc(CN2CCCN(Cc3cccc(O)c3)CC2)c1)c1ccc2ccccc2c1,21%
17,COc1ccccc1Cn1ccnc1SCC(=O)Nc1cccc(C(F)(F)F)c1,-6%
18,c1ccc(CCNCc2ccc(-c3cccc(-c4nc5ccccc5[nH]4)c3)cc2)nc1,36%
19,c1ccc(CNc2cc(-c3ccccn3)nc(-c3ccccn3)n2)cc1,88% (active)
20,CCCNCc1ccc(-c2ccc(CN(CCOC)C(=O)c3cnc(C)cn3)cc2)nc1,-3%

# Molecular target: L-lactate dehydrogenase (Plasmodium falciparum (isolate CDC / Honduras)) (UniProt Q27743)
# Sequence (Q27743 whole entry, looked up): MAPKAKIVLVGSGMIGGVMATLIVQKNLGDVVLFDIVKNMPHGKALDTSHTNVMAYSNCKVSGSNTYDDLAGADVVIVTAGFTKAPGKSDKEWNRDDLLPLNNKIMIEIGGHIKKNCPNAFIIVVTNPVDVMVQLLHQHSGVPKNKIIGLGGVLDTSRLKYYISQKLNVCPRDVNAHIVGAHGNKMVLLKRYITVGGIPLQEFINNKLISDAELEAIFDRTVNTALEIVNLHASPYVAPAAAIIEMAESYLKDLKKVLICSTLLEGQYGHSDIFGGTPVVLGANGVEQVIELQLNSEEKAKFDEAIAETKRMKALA
# Experiment: PfLDH activity inhibition – cell lysate, 3D7 strain, counter-screen for P. falciparum growth inhibition project (AID 2304; call rule not given here;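 further: 0% = vehicle and 100% = reference inhibitor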)
# Conditions: P. falciparum 3D7 crude extract, LDH APAD/NBT absorbance; at 2 µM; hits give high values
row,SMILES,inhibition [%]
1,O=C(NCCCCN1CCN(c2ccc3c(c2)CCC3)CC1)c1ccc(NC(=O)c2ccc(Cl)cc2)cc1,2
2,O=C(NCc1cccnc1)C(c1cc2ccccc2o1)N1CCN(C(c2ccccc2)c2ccccc2)CC1 (stereo not given),6
3,O=C(Nc1cccc(CN2CCCN(Cc3cccnc3)CC2)c1)c1ccc(Cl)c(Cl)c1,-2
4,Cc1cc(N2CCN(C)CC2)nc2ccc(NC(=O)c3cccc(N(C)C)c3)cc12,4
5,COc1ccc2nc(-c3ccc(C(=O)NCCCN4CCN(c5cc(Cl)ccc5OC)CC4)cc3OC)[nH]c2c1,1
6,O=C(NCCN1Cc2ccccc2C1=O)c1ccc(Oc2ccc(C(=O)NCCN3Cc4ccccc4C3=O)cc2)cc1,-1
7,CN(C)Cc1cccc(-c2ccc(NC(=O)c3ccc4c(=O)n(C5CCCCC5)cnc4c3)cc2)c1,-3
8,COc1ccc(Br)cc1C1Nc2ccc3ccccc3c2C2=C1C(=O)CC(c1ccccc1)C2 (stereo not given),4
9,COc1cccc(NC(=O)Nc2ccc(Nc3nc(C)cc(N4CCCC4)n3)cc2)c1,-1
10,c1ccc(CN2CCC(NCc3ccc(-c4cccc(CNC5CCCC5)c4)cc3)CC2)cc1,-8
11,Clc1cccc(Cl)c1CCNCC1CCN(CC2CCCCC2)CC1,-5
12,Cc1c(Br)cc2[nH]c(-c3ccc(C(=O)NC4CCN(Cc5ccccc5)CC4)cc3)nc2c1C,1
13,CC(C)(C)c1ccc(NC(=O)N[C@@H]2CCN(c3ccnc4ccccc34)C2)cc1,0
14,C=Cc1sc(CNCCCNc2cc(=O)c3ccccc3[nH]2)c(C)c1Br,-6
15,CC(=O)N(C)c1cccc(C(=O)Nc2ccc(-c3cccc(-c4nc5c(C)cccc5[nH]4)c3)cc2)c1,-2
16,O=C(Nc1cccc(Cl)c1Cl)NC1CCN(Cc2cccc(O)c2)CC1,-1
17,CC(=O)Nc1cccc(C(=O)Nc2cccc(-c3ccc(-c4nc5c(C)cccc5[nH]4)cc3)c2)c1,-1
18,CCOC(=O)NC1=NC(C)(C)N(OCc2ccc(Cl)c(Cl)c2)C(NC(=O)OCC)=N1,2
19,Cc1ncc([N+](=O)[O-])n1CCOC(=O)NC(Nc1ccc(Br)cc1)C(Cl)(Cl)Cl (stereo not given),5
20,O=S(=O)(Nc1cccc(CCN2CCCCC2CCN2CCCC2)c1)c1ccc(-c2ccccc2)cc1 (stereo not given),0

row,SMILES,inhibition [%]
1,COc1cc2nc(NCc3nc4ccccc4[nH]3)nc(N)c2cc1OC,-2
2,CC(C)Sc1nc2c(c(=O)n1Cc1ccco1)C1(CCCC1)Cc1ccccc1-2,4
3,c1ccc(OCCCCN2CCCCC2)cc1,-11
4,Cc1onc(-c2c(F)cccc2Cl)c1C(=O)Nc1ccccc1I,-4
5,O=C(NCCc1ccc(Cl)c(Cl)c1)C1CCCN(C(=O)c2ccc(O)c(-c3ccc(Cl)c(Cl)c3)c2)C1 (stereo not given),-3
6,CCc1ccc(C(=O)NC(=O)c2ccccc2O)cc1,1
7,O=C(/C=C/c1ccc(Cl)c(Cl)c1)NCCCCCCN1CCN(C(=O)Nc2cc(F)cc(F)c2)CC1,-1
8,CN(Cc1cccc(F)c1)C1CCN(c2cc(NC(=O)c3cccc(F)c3)ccn2)CC1,3
9,COc1ccc2ncc(C#N)c(CCN3C[C@H](CNCc4ccccc4)[C@H](O)C3)c2n1,4
10,N#Cc1ccc(N2CCN(C(=O)c3cccc(-c4noc(C(F)(F)F)n4)c3)CC2)nc1,3
11,CCCCN(CCCC)CCC(O)C(=Cc1ccc(Cl)cc1Cl)c1ccc(C(F)(F)F)cc1N (stereo not given),1
12,CN1CCN(c2ccnc3ccc(NC(=O)Nc4cccc5c(-c6ccncc6)cccc45)cc23)CC1,1
13,COc1ccccc1C1CCN(C2CCC(NC(=O)c3cc(-c4ccc(Cl)cc4)cs3)CC2)CC1 (stereo not given),-1
14,NC(=O)c1ccc(-n2cnc3cc(F)ccc32)cc1OCc1ccccc1C(F)(F)F (tested in a mixture with another compound),3
15,COc1cc2nc(N3CCC(CNC(=O)c4ccc(-c5ccc(C#N)cc5C)cc4)CC3)nc(N)c2cc1OC,-4
16,O=C(Nc1cccc(CN2CCCN(Cc3cccc(O)c3)CC2)c1)c1ccc2ccccc2c1,-4
17,COc1ccccc1Cn1ccnc1SCC(=O)Nc1cccc(C(F)(F)F)c1,-2
18,c1ccc(CCNCc2ccc(-c3cccc(-c4nc5ccccc5[nH]4)c3)cc2)nc1,7
19,c1ccc(CNc2cc(-c3ccccn3)nc(-c3ccccn3)n2)cc1,-2
20,CCCNCc1ccc(-c2ccc(CN(CCOC)C(=O)c3cnc(C)cn3)cc2)nc1,-4
